# Data taken from PubChem BioAssay AID588835 (The Scripps Research Institute Molecular Screening Center, 2011).
# Activity calls are given as the source filed them. No rule for the calls is given here.
# Molecular target: Prolyl endopeptidase (Mus musculus) (UniProt Q9QUR6)
# Assay: in situ PREP and ABHD6 off-target inhibition, dose response, selectivity assay for PME-1 inhibitor project, cell-based, fluorescence, gel-based ABPP (AID 588835)
# Conditions: in situ gel-based competitive ABPP; series mostly up to 10 µM
# Sequence of Prolyl endopeptidase (Mus musculus) (Q9QUR6 whole entry, looked up): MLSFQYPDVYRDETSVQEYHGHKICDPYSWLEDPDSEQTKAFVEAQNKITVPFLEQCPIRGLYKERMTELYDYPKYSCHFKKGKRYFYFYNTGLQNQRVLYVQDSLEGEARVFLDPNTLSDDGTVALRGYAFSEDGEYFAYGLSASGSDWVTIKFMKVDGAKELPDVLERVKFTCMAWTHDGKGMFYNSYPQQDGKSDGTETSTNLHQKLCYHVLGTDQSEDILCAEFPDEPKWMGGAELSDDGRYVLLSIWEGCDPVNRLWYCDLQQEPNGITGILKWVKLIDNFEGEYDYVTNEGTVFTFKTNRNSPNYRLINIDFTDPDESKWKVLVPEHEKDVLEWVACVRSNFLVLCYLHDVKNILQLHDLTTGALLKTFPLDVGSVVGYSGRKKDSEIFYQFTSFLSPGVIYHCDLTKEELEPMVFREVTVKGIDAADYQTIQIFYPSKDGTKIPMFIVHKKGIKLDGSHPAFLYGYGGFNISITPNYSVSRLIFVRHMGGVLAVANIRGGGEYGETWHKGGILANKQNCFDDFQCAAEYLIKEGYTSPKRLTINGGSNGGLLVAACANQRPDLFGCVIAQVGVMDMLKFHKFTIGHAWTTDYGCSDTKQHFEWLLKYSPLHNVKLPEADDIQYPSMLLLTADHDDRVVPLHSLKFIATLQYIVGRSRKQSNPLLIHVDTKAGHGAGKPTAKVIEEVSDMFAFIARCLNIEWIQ
smiles,measurement,value
CC[C@@]1(c2ccc(C)cc2)C(=O)N(C(=O)OC(C)C)N1C(=O)OC(C)C,outcome,inactive
